Results published in PubChem BioAssay AID624255 (Broad Institute, 2012).
Screen size: about 77,000 compounds; about 4,600 (6%) were called active. Another 1% or so got no clear call; they are omitted.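 The calls were made as follows: active = mean inhibition above about 93%, with at least 55% of replicates each passing it (limit read from the data, passing the limit was not always enough); inconclusive = only one of those two conditions holds; inactive = neither condition holds.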 The full list was thinned out, with actives kept by preference.

assay: T. cruzi intracellular proliferation inhibitors, primary screen, cell-based, beta-gal Tulahuen parasites, NIH3T3 host, luminescence (AID 624255); conditions: T. cruzi beta-gal in NIH3T3, GalScreen luminescence, 90 h; at 8.34 µM; active compounds read high

inhibition, active:
C[C@H](CO)N1C[C@H](C)[C@H](CN(C)C(=O)Nc2ccc(C(F)(F)F)cc2)OCCCC[C@H](C)Oc2ccc(NC(=O)C3CCCCC3)cc2C1=O 99.4%
C[C@H](O)C#Cc1ccc([C@@H]2[C@H]3CN(S(=O)(=O)c4ccccc4)CCCCN3[C@H]2CO)cc1 107%
CCCC#Cc1ccc2c(c1)O[C@H](CN(C)C(=O)CC)[C@@H](C)CN([C@H](C)CO)S2(=O)=O 94.9%
O=C(c1ccccc1F)N1C[C@H]2[C@@H](c3ccccc31)[C@@H](CO)N2C(=O)c1ccc(F)cc1 103%
CC(C)NC(=O)Nc1ccc2c(c1)C(=O)N([C@H](C)CO)C[C@H](C)[C@H](CN(C)C(=O)Nc1ccc(C(F)(F)F)cc1)OCCCC[C@@H](C)O2 104%
CCCN(C)C[C@H]1Oc2cc(C#CC3CCCC3)ccc2S(=O)(=O)N([C@H](C)CO)C[C@@H]1C 98.6%
Cc1cccc(-c2ccc([C@@H]3[C@@H](CO)N4CCCCN(S(=O)(=O)c5cccs5)C[C@H]34)cc2)c1 118%
COc1cccc(S(=O)(=O)N2CCCCN3[C@H](CO)[C@H](c4ccc(-c5ccncc5)cc4)[C@H]3C2)c1 111%
C[C@@H]1CN([C@@H](C)CO)C(=O)c2cc(C#CC3CCCCC3)cnc2O[C@H]1CN(C)S(=O)(=O)c1ccccc1 104%
CC(C)NC(=O)Nc1ccc2c(c1)C(=O)N([C@@H](C)CO)C[C@H](C)[C@H](CN(C)S(=O)(=O)c1ccc(Cl)cc1)OCCCC[C@H](C)O2 106%
CC(C)(O)C#Cc1ccc([C@@H]2[C@H](CO)N3CCCCN(C(=O)c4cccc(F)c4)C[C@@H]23)cc1 112%
CS(=O)(=O)N1[C@@H](C#N)[C@H](c2ccc(C#CC3CCCCC3)cc2)[C@@H]1CO 105%

inhibition, inactive:
O=C(c1cccnc1)N1CC[C@@H]2[C@@H](CO)Nc3ccc(-c4ccccc4)cc3[C@@H]21 77.8%
COc1ccc(CN(C)C[C@@H]2OCCCC[C@H](C)Oc3ccc(NS(C)(=O)=O)cc3C(=O)N([C@@H](C)CO)C[C@H]2C)cc1 0.374%
O=C(c1cccnc1)N1C[C@H]2[C@@H](c3ccccc31)[C@H](CO)N2C(=O)C1CC1 32.1%
COc1ccc(S(=O)(=O)Nc2ccc3c(c2)C(=O)N([C@@H](C)CO)C[C@H](C)[C@@H](CN(C)S(=O)(=O)c2ccc(F)cc2)OCCCC[C@H](C)O3)cc1 85%
O=C([C@H]1[C@H](CO)[C@H]2Cn3c(ccc(-c4ccccc4)c3=O)[C@@H]1N2Cc1cccnc1)N1CCOCC1 28.9%
C[C@@H]1CN([C@H](C)CO)C(=O)Cc2cc(N(C)C)ccc2O[C@H]1CN(C)S(C)(=O)=O -46%
C[C@H]1CN([C@@H](C)CO)C(=O)c2cc(C#Cc3ccc(F)cc3)cnc2O[C@@H]1CN(C)C(=O)Nc1ccc(F)cc1 25%
CCC(=O)N(C)C[C@H]1[C@H](c2ccc(-c3ccccc3F)cc2)[C@@H](CO)N1C(C)=O 8.38%
C[C@@H]1CN([C@@H](C)CO)S(=O)(=O)c2ccc(C#Cc3cccnc3)cc2O[C@@H]1CN(C)C -8.96%
Cc1ccc(S(=O)(=O)N2C[C@H](O)COC[C@@H]3O[C@H](CC(=O)N[C@H]4CCN(Cc5ccccc5)C4)CC[C@H]32)cc1 51.3%
COCC(=O)Nc1ccc2c(c1)OC[C@H](C)N(C(=O)c1ccccn1)C[C@@H](C)[C@H](OC)CN(C)C2=O 26.6%
CN1CCN(C(=O)C[C@@H]2C=C[C@@H](NS(=O)(=O)c3cccc(F)c3)[C@@H](CO)O2)CC1 -46.4%
Cc1ccccc1S(=O)(=O)N[C@@H]1CC[C@@H](CCNS(=O)(=O)c2cccc(F)c2)O[C@H]1CO 22%
CN1c2ccc(-c3cccc(C#N)c3)cc2[C@H]2[C@H](CCN2S(=O)(=O)c2cccc(F)c2)[C@@H]1CO 41.7%
CS(=O)(=O)N1CCCCN2[C@@H](CO)[C@@H](c3ccc(Br)cc3)[C@@H]2C1 -42.1%
CCC(=O)N(C)C[C@H]1Oc2cc(C#CC3CC3)ccc2S(=O)(=O)N([C@@H](C)CO)C[C@@H]1C 3.97%
C[C@@H]1CN([C@H](C)CO)C(=O)c2cccc(NC(=O)c3nc4ccccc4s3)c2O[C@H]1CN(C)S(=O)(=O)c1ccc(Cl)cc1 55.8%
COc1cccc(S(=O)(=O)N2CCCCN3[C@H](C2)[C@@H](c2ccc(C4=CCCCC4)cc2)[C@@H]3CO)c1 51.4%
COc1cccc(NC(=O)Nc2ccc3c(c2)C(=O)N(C)[C@@H]2CC[C@@H](CC(=O)NCCc4ccccc4)O[C@H]2CO3)c1 52.2%
O=C(CN1CCOCC1)N[C@@H]1CC[C@H](CCNS(=O)(=O)c2ccccc2F)O[C@H]1CO 2.08%
O=C(CN1CCOCC1)NCC[C@H]1CC[C@@H](NC(=O)Nc2ccc(Cl)cc2)[C@@H](CO)O1 46.9%
C[C@@H]1CN([C@@H](C)CO)C(=O)c2cc(NC(=O)Nc3ccc4c(c3)OCO4)ccc2O[C@@H](C)CCCCO[C@@H]1CN(C)C(=O)Nc1ccc2c(c1)OCO2 -7.76%
O=C([C@@H]1[C@@H](CO)[C@@H]2Cn3c(ccc(-c4ccccc4)c3=O)[C@H]1N2CCC(F)(F)F)N1CCCCC1 1.28%
COC(=O)C[C@@H]1C[C@H]2c3cc(NC(=O)Nc4ccc(F)cc4)ccc3O[C@H]2[C@@H](CO)O1 -1.42%
Cc1ccc(S(=O)(=O)N(C)C[C@@H]2OCCCC[C@@H](C)Oc3ccc(NS(=O)(=O)c4ccccc4)cc3C(=O)N([C@H](C)CO)C[C@@H]2C)cc1 55%
CN(C)C(=O)[C@@H]1[C@@H](CO)[C@@H]2Cn3c(ccc(-c4ccccc4F)c3=O)[C@@H]2N1C(=O)C1CC1 30.9%
C[C@H](CO)N1C[C@H](C)[C@H](CN(C)C(=O)NC2CCCCC2)Oc2ccc(NC(=O)CCCN(C)C)cc2CC1=O 25.8%
COc1ccc(NC(=O)N2C[C@H](O)COC[C@H]3O[C@@H](CC(=O)N4CCN(C)CC4)CC[C@@H]32)cc1 7.94%
CCCC#Cc1ccc2c(c1)O[C@@H](CN(C)CCC)[C@@H](C)CN([C@H](C)CO)S2(=O)=O 63.4%
CCCC#Cc1cnc2c(c1)C(=O)N([C@H](C)CO)C[C@H](C)[C@@H](CN(C)S(=O)(=O)c1ccccc1)O2 75.2%
O=C(Nc1ccc(Cl)cc1)N1C[C@@H]2[C@H](c3ccccc31)[C@@H](CO)N2C(=O)c1cccnc1 -10.9%
C[C@@H]1CN([C@@H](C)CO)C(=O)c2cccc(NC(=O)Nc3cccc4ccccc34)c2O[C@H]1CN(C)S(=O)(=O)c1ccccc1 41.2%
COCc1cn(CC[C@H]2CC[C@H](NC(=O)Nc3ccc4c(c3)OCO4)[C@@H](CO)O2)nn1 -12.8%
O=C(C[C@H]1CC[C@H]2[C@@H](COC[C@H](O)CN2Cc2ccncc2)O1)NCC1CC1 8.17%
COc1ccccc1NC(=O)N[C@H]1C=C[C@@H](CC(=O)N[C@@H](C)c2ccccc2)O[C@@H]1CO 3.52%
COc1cccc(NC(=O)C[C@H]2CC[C@@H]3[C@H](COc4ccc(NC(C)=O)cc4C(=O)N3C)O2)c1 -37.9%
Cn1cnc(CCNC(=O)C[C@H]2CC[C@H]3[C@@H](COC[C@@H](O)CN3C(=O)Nc3ccc(C(F)(F)F)cc3)O2)c1 28.4%
O=C(CC1CC1)N1[C@H](CO)[C@@H]2c3ccccc3N(S(=O)(=O)c3ccc(F)cc3)C[C@@H]21 18.3%
O=C(Nc1ccc(F)cc1)N1CCCCN2[C@H](CO)[C@H](c3ccc(-c4ccncc4)cc3)[C@@H]2C1 67.2%
O=C(C1CCC1)N1CCCCN2[C@H](C1)[C@@H](c1ccc(C#CC3CCCC3)cc1)[C@@H]2CO 86.9%
CCNC(=O)[C@H]1[C@H](CO)[C@H]2Cn3c(cccc3=O)[C@H]2N1C(=O)C1CCCC1 -9.09%
O=C(C[C@@H]1C=C[C@H](NC(=O)Nc2ccc3c(c2)OCO3)[C@H](CO)O1)NCc1ccccc1 17.2%
CC(C)C#Cc1ccc2c(c1)O[C@@H](CN(C)CC1CCOCC1)[C@H](C)CN([C@H](C)CO)S2(=O)=O 91.2%
C[C@@H](NC(=O)C[C@H]1C[C@H]2c3cc(NC(=O)C4CCOCC4)ccc3O[C@H]2[C@@H](CO)O1)c1ccccc1 -16.2%
O=C(C[C@H]1C=C[C@H](NC(=O)C2CCOCC2)[C@@H](CO)O1)NCC1CC1 -20.7%
Cc1noc(C)c1S(=O)(=O)Nc1ccc2c(c1)C(=O)N([C@H](C)CO)C[C@@H](C)[C@@H](CN(C)C(=O)C1CCCCC1)OCCCC[C@@H](C)O2 48.7%
CNC[C@@H]1Oc2cc(-c3ccccc3OC)ccc2S(=O)(=O)N([C@@H](C)CO)C[C@H]1C 42.1%
CCC(=O)Nc1ccc2c(c1)C(=O)N(C)[C@@H]1CC[C@@H](CC(=O)Nc3cccc(OC)c3)O[C@@H]1CO2 -12.2%
CCS(=O)(=O)Nc1ccc2c(c1)C(=O)N(C)[C@@H]1CC[C@@H](CC(=O)N3CCCCC3)O[C@H]1CO2 54.2%
